# Where “and” joins values, the source holds several entries; their conditions need not be identical. Identical values can stand only once. A number with no mark means an inactive call. Records with an inconclusive call do not appear. Calls of active or inactive are those of the source. Unless noted, the call rests on the fitted dose curve; in most records, active means well fitted curve in either direction with a large enough effect (not every such curve was filed as active); inconclusive means small, poorly fitted or top-dose-only effect, or another doubt; inactive means flat fitted curve, though single readings scatter.
# How the values were obtained:
# [1] = Cell Viability - BJ (AID 421; calls by dose curve;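 further: potency means the concentration at half of the fitted maximal effect; cells exposed to compound for 40 hours at 37 °C before readout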); details: BJ fibroblast viability, qHTS
# Procedure, shortened: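 Luminescent ATP signal (CellTiter-Glo, 20 min at room temperature) served as the read-out of viable BJ cells after 40 hours of compound treatment. Responses were scaled between DMSO and 100 uM tamoxifen, and AC50 values were obtained by Hill modeling.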
# [2] = Cell Viability - Jurkat (AID 426;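 active means dose-dependent loss of cell ATP signal giving a full or clear fitted curve, ranked by lower potency value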;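 further: potency means the concentration at half of the fitted maximal effect; cells exposed to compound for 40 hours at 37 °C before ATP read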); details: qHTS
# Procedure, shortened: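 Luminescent ATP read-out (CellTiter-Glo, 20 min at room temperature) after 40 hr compound exposure at 37 °C of Jurkat E6-1 cells, 5000/well. Decreased ATP taken as cytotoxicity; AC50 from standard Hill equation.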
# [3] = Cell Viability - Hek293 (AID 427;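 active means compounds whose dose-response curve shows a full or clear partial loss of cell viability, called from curve shape rather than a numeric limit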;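 further: potency means the concentration at half of the fitted maximal effect; cells exposed to compound for 40 hours at 37 °C before reading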); details: qHTS
# Procedure, shortened: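 Luminescent ATP read-out (CellTiter-Glo, 20 min RT) after 40 hr compound exposure at 37 °C in complete medium. Signal normalized to DMSO (basal) and 100 uM tamoxifen (100% inhibition); concentration-response fitted with the standard Hill equation to give AC50.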
# [4] = Cell Viability - MRC5 (AID 434; calls by dose curve;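 further: potency means the concentration at half of the fitted maximal effect; cells exposed to compound for 40 hours at 37 °C; potency reflects cytotoxicity seen as loss of intracellular ATP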); details: MRC5 lung fibroblast viability, qHTS
# Procedure, shortened: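 Decrease in intracellular ATP, quantified by luciferase light output, reflects compound toxicity toward MRC5 cells exposed for 40 hr in complete culture medium. Concentration-response curves, scaled between DMSO and 100 uM tamoxifen, gave AC50 values.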
# [5] = Cell Viability - SK-N-SH (AID 435; calls by dose curve; further: potency means the concentration at half of the fitted maximal effect); details: SK-N-SH neuroblastoma cell viability qHTS
# Procedure, shortened: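 qHTS cytotoxicity: CellTiter-Glo ATP luminescence after 40 h compound exposure of human neuroblastoma SK-N-SH cells at 37 °C. AC50 derived by Hill-equation fitting, with DMSO as basal and 100 uM tamoxifen as full inhibition.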
# [6] = target: Mitogen-activated protein kinase 10 (Mus musculus) (UniProt Q61831); test: JNK3 AlphaScreen Assay (AID 530); details: JNK3 lysate, c-Jun phosphorylation; series mostly up to 25.6 µM;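 further: kinase came from lysate of stimulated human HepG2 cells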; further: potency means the concentration at half of the fitted maximal effect;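 on activity change, negative = inhibition: signal reports phosphorylation of biotinylated GST-cJun 1-79 at Ser73 with 10 µM ATP; on the % scale 0 is the no-effect control and ±100 the full control effect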
# Procedure, shortened: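 Biotinylated GST-cJun(1-79) served as substrate for JNK3 in HepG2 lysates stimulated with IL-1beta and TNF-alpha. ATP was 10 uM final, pH 7.6. Ser73 phosphorylation was quantified by AlphaScreen (680 nm excitation).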
# [7] = Cell Viability - N2a (AID 540; active means well fitted curve in the direction sought with a large enough effect; an effect the other way counts as inactive or inconclusive; further: nearly all actives have a fitted effect of over 45% in size; further: potency means the concentration at half of the fitted maximal effect;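 on activity change, negative = cytotoxicity: plate controls were DMSO alone for no effect and tamoxifen control for full effect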); details: N2a mouse neuroblastoma cell viability; series mostly up to 92.2 µM
# Procedure, shortened: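 N2a mouse neuroblastoma, 1500 cells/well, 5 hr settle; compound 40 hr, 37 °C; CellTiter-Glo 20 min RT; luminescence; Hill-fit AC50.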
# [8] = Cell Viability - NIH 3T3 (AID 541; active means well fitted curve in the direction sought with a large enough effect; an effect the other way counts as inactive or inconclusive; further: nearly all actives have a fitted effect of over 25% in size; further: potency means the concentration at half of the fitted maximal effect;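 on activity change, negative = cytotoxicity: plate controls were DMSO alone for no effect and tamoxifen positive control for full effect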); details: NIH 3T3 cell viability, qHTS; activity change, negative = cytotoxicity: at 92.2 µM (top of the series)
# Procedure, shortened: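 qHTS format; 40 hr compound exposure, 37 °C; CellTiter-Glo luminescence (cellular ATP) read-out after 20 min at RT. Decrease in ATP = cytotoxicity; AC50 from standard Hill fit.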
# [9] = Cell Viability - HUV-EC-C (AID 542; active means well fitted curve in the direction sought with a large enough effect; an effect the other way counts as inactive or inconclusive; further: on the % scale 0 is the no-effect control and ±100 the full control effect; nearly all actives have a fitted effect of over 35% in size); details: HUV-EC-C endothelial cell viability, qHTS; series mostly up to 92.2 µM
# Procedure, shortened: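 Luminescent ATP read-out (CellTiter-Glo, 20 min room temperature) after 40 hr compound treatment of HUV-EC-C cells at 37 °C. Concentration-response data fitted with the standard Hill equation to give AC50; tamoxifen and doxorubicin served as positive controls.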
# [10] = Cell Viability - H-4-II-E (AID 543; active means well fitted curve in the direction sought with a large enough effect; an effect the other way counts as inactive or inconclusive; further: nearly all actives have a fitted effect of over 35% in size; further: potency means the concentration at half of the fitted maximal effect); details: H-4-II-E rat hepatoma viability; series mostly up to 92.2 µM
# Procedure, shortened: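 qHTS, rat hepatoma H-4-II-E, 1500 cells/well; 40 hr compound exposure, 37 °C; CellTiter-Glo ATP luminescence after 20 min RT; AC50 by standard Hill fit.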
# [11] = Cell Viability - SH-SY5Y (AID 544; active means well fitted curve in the direction sought with a large enough effect; an effect the other way counts as inactive or inconclusive;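 further: 0% = DMSO alone and -100% = 100 µM tamoxifen; nearly all actives have a fitted effect of over 55% in size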); details: SH-SY5Y neuroblastoma cell viability; viability change, negative = cytotoxic: at 92.2 µM (top of the series)
# Procedure, shortened: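 SH-SY5Y, 1500 cells/well, 5 hr pre-incubation 37 °C; cpd 40 hr 37 °C; CellTiter-Glo 20 min RT; luminescence (ATP) read. qHTS concentration-response, Hill fit → AC50. Tamoxifen, doxorubicin as positive controls.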
# [12] = Cell Viability - Renal Proximal Tubule (AID 545; active means well fitted curve in the direction sought with a large enough effect; an effect the other way counts as inactive or inconclusive;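 further: 0% = DMSO only and -100% = 100 µM tamoxifen; nearly all actives have a fitted effect of over 40% in size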); details: renal proximal tubule cells viability, primary cells of rat origin; series mostly up to 91.7 µM
# Procedure, shortened: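 Viability taken as intracellular ATP (CellTiter-Glo luminescence) after 40 hr, 37 °C compound treatment of primary proximal tubule cells from rat kidney, 1000 cells/well; Hill-equation fits of qHTS concentration-response data gave AC50.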
# [13] = Cell Viability - Mesenchymal (AID 546; active means well fitted curve in the direction sought with a large enough effect; an effect the other way counts as inactive or inconclusive;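 further: cells exposed to compound for 40 hours before reading; 0% = DMSO only and -100% = 100 µM tamoxifen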); details: mesenchymal cells viability, qHTS; series mostly up to 91.7 µM
# Procedure, shortened: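 In this qHTS cytotoxicity format, glomerulus-derived human mesenchymal kidney cells received compound for 40 hr, then luciferase-based ATP quantitation. Concentration-response data were fitted with the Hill equation.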
# [14] = target: Cytochrome P450 1A2 (Homo sapiens) (UniProt P05177); test: p450-cyp1a2 (AID 410; calls by dose curve; further: potency means the concentration at half of the fitted maximal effect;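 on activity change, negative = inhibition: -100% = full effect of reference inhibitor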); details: recombinant CYP1A2, luciferin-ME demethylation, luminescence; series mostly up to 25.6 µM
# Procedure, shortened: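 20nM CYP1A2, 100uM Luciferin-ME (=Km), 100mM KPO4; cpd 10 min RT; +NADPH regen, 60 min RT; stop/detect 20 min; luminescence. Normalized to furafylline 57 uM = full inhibition.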
# [15] = target: Glucocorticoid receptor (Homo sapiens) (UniProt P04150); test: GR-GFP Redistribution (AID 450;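 active means compounds whose dose series gives a full or clear partial fitted curve of increased nuclear translocation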; further: potency means the concentration at half of the fitted maximal effect); details: U2OS GR-GFP nuclear translocation, laser cytometry, 2 h
# [16] = target: Glucocorticoid receptor (Homo sapiens) (UniProt P04150); test: GR-EFC Redistribution (AID 451; calls by dose curve; further: potency means the concentration at half of the fitted maximal effect); details: CHO-K1 GR-EFC translocation, beta-gal luminescence, 2 h
# Procedure, shortened: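 CHO-K1 cells stably expressing nuclear-localized β-gal enzyme acceptor and GR fused C-terminally to the enzyme donor fragment; ligand-driven nuclear translocation restores β-gal by complementation. Compounds titrated up to 46 uM final, 2 h at 37 °C; luminescence read.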
# [17] = AP1 Signaling Pathway (AID 357); details: ME-180 AP-1-bla reporter, EGF-induced, beta-lactamase ratio, 5 h; series mostly up to 17.2 µM;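 further: ME-180 reporter cells stimulated with EGF at its EC50 level; on the % scale 0 is the no-effect control and ±100 the full control effect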
# Procedure, shortened: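 Titration-series screen for positive or negative modulators of EC50 EGF-induced signaling in ME-180 cells carrying an AP-1-driven beta-lactamase reporter. After 5 hours at 37 degrees Celsius, CCF4 460nm/530nm emission ratio gave %Activity; AC50 values derived.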
# [18] = NFAT Signaling Pathway (AID 444); details: Jurkat NFAT-bla M1, carbachol, beta-lactamase ratio, 5 h; at 17.2 µM (top of the series) unless noted;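 further: carbachol stimulus at about its EC50 of 1 µM final; on the % scale 0 is the no-effect control and ±100 the full control effect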
# Procedure, shortened: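 Jurkat cells carrying an NFAT-driven β-lactamase reporter and co-transfected muscarinic M1 receptor were treated with compound plus carbachol (1 uM final, an EC50 level) for 5 h at 37 °C. CCF4 loading followed for 1 h at RT; 460/530 nm ratio gave %activity.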
# [19] = Stat Signaling Pathway (AID 446); details: ME-180 (cervical carcinoma) SIE beta-lactamase reporter, IL-6 stimulated, 5 h; series mostly up to 17.2 µM;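 further: ME-180 cervical cancer cells given 40 pM IL-6 alongside compound; SIE-controlled beta-lactamase reporter measured as 460/530 nm FRET emission ratio; on the % scale 0 is the no-effect control and ±100 the full control effect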
# Procedure, shortened: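 Compound effects on IL-6-induced STAT reporter activity were measured in ME-180 cells. After overnight culture, cells were co-treated with 40 pM IL-6 for 5 hrs before beta-lactamase substrate loading at room temperature.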
# Chain of Cytochrome P450 1A2 (Homo sapiens) (P05177 whole entry, looked up): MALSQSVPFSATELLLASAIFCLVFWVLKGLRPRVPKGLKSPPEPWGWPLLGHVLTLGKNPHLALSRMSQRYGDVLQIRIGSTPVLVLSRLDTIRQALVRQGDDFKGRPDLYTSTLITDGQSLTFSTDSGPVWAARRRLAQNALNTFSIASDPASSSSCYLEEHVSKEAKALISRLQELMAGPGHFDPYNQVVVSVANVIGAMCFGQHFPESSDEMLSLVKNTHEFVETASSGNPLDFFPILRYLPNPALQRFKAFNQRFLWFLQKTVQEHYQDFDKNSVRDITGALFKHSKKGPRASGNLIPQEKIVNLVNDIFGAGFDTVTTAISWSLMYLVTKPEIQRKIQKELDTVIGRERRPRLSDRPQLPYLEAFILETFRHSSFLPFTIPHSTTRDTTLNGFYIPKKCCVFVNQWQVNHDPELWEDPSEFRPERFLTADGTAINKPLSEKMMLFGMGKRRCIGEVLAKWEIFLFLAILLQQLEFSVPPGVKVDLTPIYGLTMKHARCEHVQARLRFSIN
# Chain of Glucocorticoid receptor (Homo sapiens) (P04150 whole entry, looked up, the tested form may be a part): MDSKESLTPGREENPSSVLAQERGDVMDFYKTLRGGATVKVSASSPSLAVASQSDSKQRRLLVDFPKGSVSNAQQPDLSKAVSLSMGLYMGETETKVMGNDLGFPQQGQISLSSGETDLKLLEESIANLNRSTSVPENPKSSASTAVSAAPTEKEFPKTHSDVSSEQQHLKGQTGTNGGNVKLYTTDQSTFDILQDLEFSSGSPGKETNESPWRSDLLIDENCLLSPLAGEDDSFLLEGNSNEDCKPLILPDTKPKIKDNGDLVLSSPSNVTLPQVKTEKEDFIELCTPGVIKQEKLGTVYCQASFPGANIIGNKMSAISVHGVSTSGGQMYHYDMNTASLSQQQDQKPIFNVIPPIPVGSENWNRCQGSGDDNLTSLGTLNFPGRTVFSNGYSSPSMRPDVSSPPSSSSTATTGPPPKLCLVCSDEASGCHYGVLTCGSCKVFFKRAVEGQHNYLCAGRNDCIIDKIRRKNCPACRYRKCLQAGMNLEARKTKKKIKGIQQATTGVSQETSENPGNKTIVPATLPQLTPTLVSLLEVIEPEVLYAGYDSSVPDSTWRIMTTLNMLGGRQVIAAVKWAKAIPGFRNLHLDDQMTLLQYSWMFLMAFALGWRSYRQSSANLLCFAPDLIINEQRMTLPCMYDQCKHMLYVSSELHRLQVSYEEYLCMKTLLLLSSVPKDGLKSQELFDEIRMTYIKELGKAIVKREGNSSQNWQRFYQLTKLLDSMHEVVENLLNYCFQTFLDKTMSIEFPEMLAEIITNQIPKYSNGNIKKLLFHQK
smiles,measurement,setting,value
OC[C@H]1O[C@@H]2O[C@H]3[C@H](O)[C@@H](O)[C@@H](O[C@H]4[C@H](O)[C@@H](O)[C@@H](O[C@H]5[C@H](O)[C@@H](O)[C@@H](O[C@H]6[C@H](O)[C@@H](O)[C@@H](O[C@H]7[C@H](O)[C@@H](O)[C@@H](O[C@H]8[C@H](O)[C@@H](O)[C@@H](O[C@H]1[C@H](O)[C@H]2O)O[C@@H]8CO)O[C@@H]7CO)O[C@@H]6CO)O[C@@H]5CO)O[C@@H]4CO)O[C@@H]3CO,Potency,[1],> 92 µM
same,Potency,[2],> 92 µM
same,Potency,[3],> 92 µM
same,Potency,[4],> 92 µM
same,Potency,[5],> 92 µM
same,Potency,[6],inactive
same,Potency,[7],inactive
same,"activity change, negative = cytotoxicity",[8],5.27%
same,outcome,[9],inactive
same,Potency,[10],inactive
same,"viability change, negative = cytotoxic",[11],-6.32%
same,outcome,[12],inactive
same,outcome,[13],inactive
COc1ccccc1N1CCN(CCCCNC(=O)c2ccc(-c3ccc(C(C)=O)cc3)cc2)CC1,Potency,[14],25.1 µM (active)
same,Potency,[15],> 46 µM
same,Potency,[16],> 46 µM
O=C(O)CCC(=O)Nc1ccc(S(=O)(=O)Nc2nccs2)cc1,outcome,[17],inactive
same,"activity change, negative = inhibition",[18],4.24% and -25.1%
same,outcome,[19],inactive
same,Potency,[15],> 20.6 µM
same,Potency,[16],> 20.6 µM
same,Potency,[6],inactive
CCOC(=O)Nc1ccc2c(c1)N(C(=O)CCN1CCOCC1)c1ccccc1S2,Potency,[14],inactive
same,outcome,[19],inactive
same,Potency,[16],> 20.6 µM
same,Potency,[6],inactive
CC(C)(C)NCC(O)COc1cccc2c1C[C@H](O)[C@H](O)C2 (stereo partly specified),outcome,[17],inactive
same,"activity change, negative = inhibition",[18],1.44%
same,outcome,[19],inactive
same,Potency,[15],> 20.6 µM
CN1CCc2cccc3c2[C@H]1Cc1ccc(O)c(O)c1-3,Potency,[15],> 46 µM
same,Potency,[16],> 46 µM
same,Potency,[6],6.31 µM (active)
COc1cc(NS(=O)(=O)c2ccc(N)cc2)ncn1,outcome,[17],inactive
same,"activity change, negative = inhibition",[18],-5.57% and -24.6% and -2.19%
same,outcome,[19],inactive
same,Potency,[15],> 20.6 µM
same,Potency,[16],> 20.6 µM
same,Potency,[6],inactive
COc1cc([C@H]2Oc3cc([C@H]4Oc5cc(O)cc(O)c5C(=O)[C@@H]4O)ccc3O[C@@H]2CO)ccc1O,Potency,[1],> 92 µM
same,Potency,[3],> 92 µM
same,Potency,[4],> 92 µM
same,Potency,[5],> 92 µM
same,Potency,[7],inactive
same,Potency,[8],31.6 µM (active)
same,outcome,[9],inactive
same,Potency,[10],31.6 µM (active)
same,"viability change, negative = cytotoxic",[11],-84.4% (active)
same,outcome,[13],inactive
O=C(c1ccc(F)cc1)C1CCN(CCn2c(=S)[nH]c3ccccc3c2=O)CC1,Potency,[14],15.8 µM (active)
same,Potency,[15],> 46 µM
same,Potency,[16],> 46 µM
same,Potency,[6],inactive
CCCCCCCCNC(C)C(O)c1ccc(SC(C)C)cc1 (stereo unspecified),outcome,[17],inactive
same,outcome,[19],inactive
same,Potency,[15],> 20.6 µM
Oc1ccc(Cl)cc1Cc1cc(Cl)ccc1O,Potency,[3],37.4 µM (active)
same,Potency,[6],inactive
same,Potency,[7],31.6 µM (active)
same,"activity change, negative = cytotoxicity",[8],-84.9% (active)
same,"viability change, negative = cytotoxic",[11],-85.8% (active)
C[N+]12CCC(CC1)C(OC(=O)C(O)(c1ccccc1)c1ccccc1)C2 (stereo unspecified),outcome,[17],inactive
same,"activity change, negative = inhibition",[18],-83.7% (active)
same,outcome,[19],inactive
same,Potency,[15],> 20.6 µM
CN1CCC(OC(c2ccccc2)c2ccccc2)CC1,outcome,[17],inactive
same,outcome,[19],inactive
same,Potency,[16],> 20.6 µM
same,Potency,[6],inactive
C/C=C/c1ccc(O)c(OC)c1,Potency,[1],> 92 µM
same,Potency,[2],> 92 µM
same,Potency,[3],> 92 µM
same,Potency,[4],> 92 µM
same,Potency,[5],> 92 µM
same,Potency,[6],inactive
same,Potency,[7],inactive
same,"activity change, negative = cytotoxicity",[8],-17%
same,outcome,[9],inactive
same,Potency,[10],inactive
same,"viability change, negative = cytotoxic",[11],1.26%
same,outcome,[12],inactive
same,outcome,[13],inactive
CCCCC(CC)COC(=O)c1ccc(N(C)C)cc1 (stereo unspecified),Potency,[1],> 92 µM
same,Potency,[2],> 92 µM
same,Potency,[3],> 92 µM
same,Potency,[4],> 92 µM
same,Potency,[5],> 92 µM
same,Potency,[7],inactive
same,"activity change, negative = cytotoxicity",[8],-7.45%
same,outcome,[9],inactive
same,Potency,[10],inactive
same,"viability change, negative = cytotoxic",[11],0.409%
same,outcome,[12],inactive
same,outcome,[13],inactive
CCN(CC)CCNC(=O)COc1ccc(OC)cc1,outcome,[17],inactive
same,"activity change, negative = inhibition",[18],-21.8%
same,outcome,[19],inactive
same,Potency,[15],> 20.6 µM
same,Potency,[16],> 20.6 µM
same,Potency,[6],inactive
Cl/C(=C\n1cncn1)c1ccc(Cl)cc1Cl,Potency,[14],0.0631 µM (active)
same,Potency,[15],> 46 µM
same,Potency,[16],> 46 µM
CN=C(N)NCCC[C@H](N)C(=O)O,outcome,[17],inactive
same,"activity change, negative = inhibition",[18],-7.03% [at 38 µM]
same,Potency,[6],inactive

# Source: PubChem BioAssay (NCATS)
